PubChem BioAssay AID1159580 (chemical genetic matrix, 2015)
“And” between values parts separate entries of the source, which are not always exact repeats. Equal values may be shown once. Hit rate of the full screen: of about 5,500 compounds, about 2,000 (36%) were called active. Roughly 18% stayed inconclusive and do not appear here. No stated cut-off is given here; in the data, active means normalized growth mostly below about 0.91 (no sharp cut-off); inconclusive means no clear call, values can overlap the other calls; inactive means mostly above about 0.92. The list shows a part of the results.

Assay: chemical genetic growth profiling, strain panel (AID 1159580);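 further: tested at 20 µM; growth read once vehicle control cultures reached saturation at 30 °C; 1 = growth at the plate median or of vehicle wells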
Conditions: growth OD
[1] = S. cerevisiae deletion strains, locus YAL013W, strain DEP1, stronger effect = lower value
[2] = S. cerevisiae deletion strains, locus YBR229C, strain ROT2, stronger effect = lower value
[3] = S. cerevisiae deletion strains, locus YDL101C, strain DUN1, stronger effect = lower value
[4] = S. cerevisiae deletion strains, locus YDL134C, strain PPH21, stronger effect = lower value
[5] = S. cerevisiae deletion strains, locus YDR150W, strain NUM1, stronger effect = lower value
[6] = S. cerevisiae deletion strains, locus YEL061C, strain CIN8, stronger effect = lower value
[7] = S. cerevisiae deletion strains, locus YGR078C, strain PAC10, stronger effect = lower value
[8] = S. cerevisiae deletion strains, locus YGR229C, strain SMI1, stronger effect = lower value
[9] = S. cerevisiae deletion strains, locus YHR030C, strain SLT2, stronger effect = lower value
[10] = S. cerevisiae deletion strains, locus YJR043C, strain POL32, stronger effect = lower value
[11] = S. cerevisiae deletion strains, locus YJR075W, strain HOC1, stronger effect = lower value
[12] = S. cerevisiae deletion strains, locus YKL190W, strain CNB1, stronger effect = lower value
[13] = S. cerevisiae deletion strains, locus YLR039C, strain RIC1, stronger effect = lower value
[14] = S. cerevisiae deletion strains, locus YLR262C, strain YPT6, stronger effect = lower value
[15] = S. cerevisiae deletion strains, locus YMR263W, strain SAP30, stronger effect = lower value
[16] = S. cerevisiae deletion strains, locus YMR307W, strain GAS1, stronger effect = lower value
[17] = S. cerevisiae deletion strains, locus YNL153C, strain GIM3, stronger effect = lower value
[18] = S. cerevisiae deletion strains, locus YNL322C, strain KRE1, stronger effect = lower value
[19] = S. cerevisiae deletion strains, locus YPL055C, strain LGE1, stronger effect = lower value
[20] = S. cerevisiae deletion strains, locus YPL241C, strain CIN2, stronger effect = lower value

Measured: normalized growth

CC(=O)[C@@]1(O)CCC2C3C=C(Cl)C4=CC(=O)[C@@H]5CC5[C@]4(C)C3CC[C@@]21C (stereo partly specified)
inactive: [1] 1.02 | S. cerevisiae deletion strains, locus YBR021W, strain FUR4, stronger effect = lower value 0.996 | [2] 1.01 | S. cerevisiae deletion strains, locus YCL029C, strain bik1, stronger effect = lower value 1.02 | S. cerevisiae deletion strains, locus YDL035C, strain GPR1, stronger effect = lower value 1 | S. cerevisiae deletion strains, locus YDL074C, strain BRE1, stronger effect = lower value 0.991 | [3] 1.01 | [4] 1.01 | S. cerevisiae deletion strains, locus YDL185W, strain tfp1, stronger effect = lower value 1.01 | S. cerevisiae deletion strains, locus YDL192W, strain arf1, stronger effect = lower value 0.998 | S. cerevisiae deletion strains, locus YDR101C, strain arx1, stronger effect = lower value 1.01 | [5] 1.02 | S. cerevisiae deletion strains, locus YDR162C, strain NBP2, stronger effect = lower value 1 | S. cerevisiae deletion strains, locus YDR318W, strain mcm21, stronger effect = lower value 1 | S. cerevisiae deletion strains, locus YDR388W, stronger effect = lower value 1.01 | S. cerevisiae deletion strains, locus YDR502C, strain sam2, stronger effect = lower value 1.01 | [6] 1.01 | S. cerevisiae deletion strains, locus YER110C, stronger effect = lower value 1.02 | S. cerevisiae deletion strains, locus YER155C, strain BEM2, stronger effect = lower value 0.998 | S. cerevisiae deletion strains, locus YER167W, strain BCK2, stronger effect = lower value 0.988 | S. cerevisiae deletion strains, locus YGL078C, strain dbp3, stronger effect = lower value 1 | S. cerevisiae deletion strains, locus YGL086W, strain mad1, stronger effect = lower value 1.01 | S. cerevisiae deletion strains, locus YGL248W, strain PDE1, stronger effect = lower value 1 | [7] 0.999 | S. cerevisiae deletion strains, locus YGR135W, strain pre9, stronger effect = lower value 1.01 | [8] 1.01 | S. cerevisiae deletion strains, locus YGR252W, strain gcn5, stronger effect = lower value 0.952 | [9] 1.01 and 1.03 | S. cerevisiae deletion strains, locus YHR079C, strain IRE1 (second series), stronger effect = lower value 1.02 | S. cerevisiae deletion strains, locus YHR079C, strain IRE1, stronger effect = lower value 1.05 | S. cerevisiae deletion strains, locus YHR094C, strain hxt1, stronger effect = lower value 1.01 | S. cerevisiae deletion strains, locus YHR129C, strain ARP1, stronger effect = lower value 1 | S. cerevisiae deletion strains, locus YHR200W, strain rpn10, stronger effect = lower value 1.02 | S. cerevisiae deletion strains, locus YIL066C, strain RNR3, stronger effect = lower value 1.01 | S. cerevisiae deletion strains, locus YIL073C, strain SPO22, stronger effect = lower value 1.01 | S. cerevisiae deletion strains, locus YIL125W, strain kgd1, stronger effect = lower value 1.01 | S. cerevisiae deletion strains, locus YIR030C, strain dcg1, stronger effect = lower value 1.02 | S. cerevisiae deletion strains, locus YJL095W, strain BCK1, stronger effect = lower value 1.02 and 1.03 | S. cerevisiae deletion strains, locus YJL134W, strain LCB3, stronger effect = lower value 1.01 | S. cerevisiae deletion strains, locus YJL168C, strain set2, stronger effect = lower value 1.01 | S. cerevisiae deletion strains, locus YJL187C, strain SWE1 (second series), stronger effect = lower value 1.02 | [10] 1 | S. cerevisiae deletion strains, locus YJR066W, strain TOR1, stronger effect = lower value 0.95 | [11] 1.03 | S. cerevisiae deletion strains, locus YKL009W, strain mrt4, stronger effect = lower value 0.999 | S. cerevisiae deletion strains, locus YKL068W, stronger effect = lower value 1.01 | S. cerevisiae deletion strains, locus YKL085W, strain MDH1 (second series), stronger effect = lower value 0.999 | S. cerevisiae deletion strains, locus YKL085W, strain MDH1, stronger effect = lower value 0.999 | [12] 1.01 | S. cerevisiae deletion strains, locus YKR001C, strain vps1, stronger effect = lower value 0.995 | [13] 0.984 | S. cerevisiae deletion strains, locus YLR058C, strain SHM2, stronger effect = lower value 1.01 | S. cerevisiae deletion strains, locus YLR102C, strain apc9, stronger effect = lower value 1.01 | S. cerevisiae deletion strains, locus YLR113W, strain HOG1, stronger effect = lower value 0.974 | [14] 1 | S. cerevisiae deletion strains, locus YLR268W, strain sec22, stronger effect = lower value 1.02 | S. cerevisiae deletion strains, locus YLR330W, strain CHS5, stronger effect = lower value 1.01 | S. cerevisiae deletion strains, locus YLR342W, strain FKS1 (second series), stronger effect = lower value 1.01 | S. cerevisiae deletion strains, locus YLR371W, strain rom2, stronger effect = lower value 1.02 | S. cerevisiae deletion strains, locus YLR418C, strain cdc73, stronger effect = lower value 0.993 | S. cerevisiae deletion strains, locus YML016C, strain PPZ1, stronger effect = lower value 1.02 | S. cerevisiae deletion strains, locus YML032C, strain rad52, stronger effect = lower value 1.02 | S. cerevisiae deletion strains, locus YML124C, strain tub3, stronger effect = lower value 1.01 | S. cerevisiae deletion strains, locus YMR078C, strain ctf18, stronger effect = lower value 1 | S. cerevisiae deletion strains, locus YMR223W, strain ubp8, stronger effect = lower value 1.01 | [15] 1.02 | [16] 0.943 | S. cerevisiae deletion strains, locus YNL067W, strain RPL9B, stronger effect = lower value 1.02 | S. cerevisiae deletion strains, locus YNL128W, strain TEP1, stronger effect = lower value 1.03 | [17] 1.01 | S. cerevisiae deletion strains, locus YNL183C, strain NPR1, stronger effect = lower value 0.958 | S. cerevisiae deletion strains, locus YNL233W, strain BNI4, stronger effect = lower value 0.987 | S. cerevisiae deletion strains, locus YNL250W, strain rad50, stronger effect = lower value 1.01 | S. cerevisiae deletion strains, locus YNL271C, strain bni1, stronger effect = lower value 1.01 | S. cerevisiae deletion strains, locus YNL298W, strain CLA4, stronger effect = lower value 1.01 | S. cerevisiae deletion strains, locus YNL307C, strain MCK1, stronger effect = lower value 1 | [18] 1.01 | S. cerevisiae deletion strains, locus YNR052C, strain pop2, stronger effect = lower value 1.01 | S. cerevisiae deletion strains, locus YOL006C, strain TOP1, stronger effect = lower value 1.02 | S. cerevisiae deletion strains, locus YOL012C, strain htz1 1.53 | S. cerevisiae deletion strains, locus YOL147C, strain pex11, stronger effect = lower value 1 | S. cerevisiae deletion strains, locus YOR061W, strain CKA2, stronger effect = lower value 1.01 | S. cerevisiae deletion strains, locus YOR069W, strain VPS5, stronger effect = lower value 1.01 | S. cerevisiae deletion strains, locus YOR136W, strain idh2, stronger effect = lower value 1 | S. cerevisiae deletion strains, locus YOR144C, strain elg1, stronger effect = lower value 1 | S. cerevisiae deletion strains, locus YOR184W, strain ser1, stronger effect = lower value 1 | S. cerevisiae deletion strains, locus YOR231W, strain MKK1, stronger effect = lower value 1.01 | S. cerevisiae deletion strains, locus YOR316C, strain cot1, stronger effect = lower value 1.01 | [19] 1.01 | [20] 1.01 | S. cerevisiae deletion strains, locus YPL256C, strain CLN2, stronger effect = lower value 1.04 | S. cerevisiae deletion strains, locus YPR119W, strain clb2, stronger effect = lower value 1 | S. cerevisiae deletion strains, locus YPR141C, strain kar3, stronger effect = lower value 0.998 | S. cerevisiae deletion strains, locus YPR163C, strain tif3, stronger effect = lower value 1.01 | S. cerevisiae deletion strains, locus YPR167C, strain met16, stronger effect = lower value 1.01 | S. cerevisiae deletion strains, strain wtn01, stronger effect = lower value 1.02 | S. cerevisiae strains, strain wild type, stronger effect = lower value 1

CCN(CCS(=O)(=O)c1ccc(C)cc1)S(=O)(=O)c1ccccc1
inactive: [1] 1.02 | [2] 1.01 | S. cerevisiae deletion strains, locus YCL061C, strain MRC1, stronger effect = lower value 0.988 | [3] 0.991 | [4] 0.987 | [5] 1.01 | [6] 0.987 | [7] 0.998 | [8] 0.999 | [9] 0.993 | S. cerevisiae deletion strains, locus YHR087W, strain rtc3, stronger effect = lower value 0.994 | [10] 1 | [11] 0.995 | [12] 0.998 | [13] 1.05 | S. cerevisiae deletion strains, locus YLR058C, strain SHM2 (second series), stronger effect = lower value 0.998 | S. cerevisiae deletion strains, locus YLR085C, strain ARP6, stronger effect = lower value 1.06 | [14] 1.05 | S. cerevisiae deletion strains, locus YML094W, strain GIM5, stronger effect = lower value 1.03 | S. cerevisiae deletion strains, locus YMR219W, strain ESC1, stronger effect = lower value 1.01 | [15] 0.988 | [16] 0.969 | [17] 0.984 | S. cerevisiae deletion strains, locus YNL298W, strain CLA4 (second series), stronger effect = lower value 1.01 | [18] 1.01 | S. cerevisiae deletion strains, locus YNR030W, strain Alg12, stronger effect = lower value 0.99 | [19] 1.06 | [20] 1 | S. cerevisiae deletion strains, locus YPR135W, strain CTF4, stronger effect = lower value 0.943
